ERK EGF inh: qHTS Assay for Inhibitors of the ERK Signaling Pathway using a Homogeneous Screening Assay; Stimulation with EGF | HEK293-V1b, EGF-stimulated phospho-ERK AlphaScreen | AID 1454, 2008 | Potency, µM (series often up to 11.5 µM), for the others: at the top dose activity change, negative = inhibition, actives largely listed as inhibitors | 130,000 compounds, 0.41% hits; active = well fitted inhibition curve with a large enough effect;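 note: plate controls were stimulated vehicle wells for no effect and unstimulated vehicle basal for full effect; nearly all actives have a fitted effect of over 55% in size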
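HEK293 cells stably expressing V1b receptor, serum-reduced (1% FBS) overnight, pretreated 30 min with compound, then stimulated 5 min with 25 nM EGF; phospho-ERK detected by AlphaScreen SureFire. AC50 from Hill fits, normalized to DMSO and EGF.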
The depositor's hits bear a star; ! = a repeat was not active; [ ] = dose if it differs, or a comment. Many of the other results were omitted from the sample, so hits are more common in it than they were. Potency is the fitted concentration of half-maximal effect.

SMILES	ERK EGF inh
O=c1cccc2n1CC1CC2CN(CCO)C1 (centres undefined)	1.5%
CN1CCCC2(CCN(C(=O)Oc3ccccc3)CC2)C1	-5.0%
Cc1ccccc1-c1cncnc1NCCc1cnc[nH]1	13.7%
Cc1ccc(/C=C2\C(=O)NC(=S)N(c3ccc(F)cc3)C2=O)s1	4.6%
O=C1NC(=O)N(CCc2ccc(F)cc2)C(=O)/C1=C\C=C\c1ccccc1	-9.1%
CCCN1CCCC2Cc3[nH]ncc3CC21 (centres undefined)	4.6%
CC(C)N(CC[C@@](C(N)=O)(c1ccccc1)c1ccccn1)C(C)C	15.2%[25.7 µM]
O=C1Nc2ccccc2C2(CCN(CCc3ccc(C(F)(F)F)cc3)CC2)O1	31.6µM*
CCC(C)C(=O)OC1C[C@@]2(C)C(c3ccoc3)OC(=O)CC23OC2(C)OC34C(OC(=O)C(C)C)[C@]3(O)C(OC(=O)C5(C)OC5C)[C@]5(C)CC3(O)[C@](C)(C5CC(=O)OC)C14O2 (some centres undefined)	24.0%
CN1CCN(c2ccc([N+](=O)[O-])c3no[n+]([O-])c23)CC1	10µM*
CC[C@@H]1CN2CCc3cc(OC)c(OC)cc3[C@H]2C[C@@H]1C[C@H]1NCCc2cc(OC)c(OC)cc21	-14.8%[25.7 µM]
c1cc2cc(c1)C[n+]1ccc(c3ccccc31)NCc1ccc(cc1)CNc1cc[n+](c3ccccc13)C2	-1.6%
COc1ccc(-c2nc3ccccc3c(=O)n2-c2ccc(OC)cc2)cc1	-12.8%
c1ccc(N2CC[C@@]3(CCCNC3)C2)cc1	8.5%
Cc1ccc(/C=C2\C(=O)NC(=S)N(c3ccccc3F)C2=O)s1	20µM*
COC(=O)C12C/C=C\Cc3ccccc3[C@@H]1CNC2=O (some centres undefined)	-0.4%
CC1CC[C@@]2(OC1)O[C@@H]1[C@@H](O)[C@H]3C4CC[C@H]5C[C@@H](O[C@@H]6O[C@H](CO)[C@H](O[C@@H]7O[C@H](CO)[C@@H](O)[C@H](O[C@@H]8OC[C@@H](O)[C@H](O)[C@H]8O)[C@H]7O[C@@H]7O[C@H](CO)[C@@H](O)[C@H](O[C@@H]8O[C@H](CO)[C@@H](O)[C@H](O)[C@H]8O)[C@H]7O)[C@H](O)[C@H]6O)[C@H](O)C[C@]5(C)C4CC[C@]3(C)[C@H]1[C@@H]2C (some centres undefined)	-3.2%
COc1ccc2c(c[n+](C)c3c4cc5c(cc4ccc23)OCO5)c1OC	12.6µM*
CC(=O)C1=C(O)[C@@H]2[C@@H]3c4c[nH]c5cccc(c45)C[C@@H]3C(C)(C)N2C1=O	-1.7%
COC1=C[C@H]2[C@H]3Cc4ccc(OC)c(O)c4[C@@]2(CCN3C)CC1=O	-10.3%
CCOC(=O)C1CCN(/C=C2/C(=O)NC(=S)N(c3ccccc3F)C2=O)CC1	2.2%
C[C@@]12CCC3C(CCC4=CC(=O)CC[C@]43C)C1CCC2O (some centres undefined)	31.0%
CN1CCN(c2ccc(S(C)(=O)=O)cc2[N+](=O)[O-])CC1	-3.3%
CCCCC[C@@H](/C=C/C=C\CCCCCCCCCC(=O)O)OO	-4.4%
COC(=O)[C@]1(C)CC[C@@]2(C)CC[C@@]3(C)C4=CC=C5C(=CC(=O)C(O)=C5C)[C@@]4(C)CC[C@@]3(C)C2C1 (some centres undefined)	14.1µM*
SMILES	ERK EGF inh
O=C1/C(=C\c2ccccc2)C[C@@]2(O)[C@H]3Cc4ccc(O)c5c4[C@@]2(CCN3CC2CC2)[C@@H]1O5	0.2%
CC1=C(O)C(=O)C=C2C1=CC=C1[C@]2(C)CC[C@@]2(C)C3C[C@](C)(C(=O)O)CC[C@@]3(C)CC[C@@]12C (some centres undefined)	15.8µM*
Cc1ccc2c(c1)=NC(=O)/C(=C/c1c(O)[nH]c(=O)[nH]c1=O)C=2	-7.6%[57.5 µM]
O=C(O)Cc1cccnc1C(=O)O	-7.0%
CN(N=O)c1ccc(O)c(O)c1	15.9%
CCCCC/C=C\C/C=C\C/C=C\CCCCC(=O)NCCO	-1.1%
C[C@]12CCC3C(CC[C@]4(O)C[C@@H](O)CC[C@]34C=O)[C@@]1(O)CC[C@@H]2C1=CC(=O)OC1 (some centres undefined)	-1.8%
COc1ccc2c(c1OC)C(=O)O[C@H]2[C@H]1c2cc3c(cc2CCN1C)OCO3	-6.5%[25.7 µM]
C[C@@H]1OC(OC2C(OC3CC[C@@]4(C)C5CC=C6C7CC(C)(C)CC[C@@]7(C(=O)O)CCC6(C)C5(C)CCC4[C@]3(C)CO)OCC(O)C2O)C(O)C(O)C1O (some centres undefined)	28.2µM*
C[C@H](CCC(=O)O)[C@H]1CC[C@@H]2[C@H]3CC[C@H]4C[C@H](O)CC[C@]4(C)[C@@H]3CC[C@@]21C	-5.9%
CC(=O)[C@H]1CC[C@H]2[C@@H]3CCC4=CC(=O)CC[C@]4(C)[C@H]3CC[C@]12C	14.1µM*!
NC(CO)Cc1ccccc1 (centres undefined)	9.3%
CC/C=C\C[C@@H](/C=C/C=C\C/C=C\C/C=C\CCCC(=O)O)OO	-10.1%
CC(C)=CCCC1(C)C=Cc2c(O)c3c(c(CC=C(C)C)c2O1)OC12C(=CC4CC1C(C)(C)OC2(C/C=C(/C)C(=O)O)C4O)C3=O (centres undefined)	37.4%
CC1Oc2cc3c(-c4c(O)cc(O)c5c(O)c6c(cc45)OC(C)C(C)C6=O)c(O)cc(O)c3c(O)c2C(=O)C1C (centres undefined)	15.8µM*
CC(=O)O[C@H]1C[C@@H](O[C@@H]2[C@H](C)O[C@H](O[C@@H]3[C@H](C)O[C@H](O[C@@H]4CC[C@@]5(C)[C@@H](CC[C@]6(C)[C@]5(C)C[C@H](O)[C@]5(C)[C@@H](C7=CC(=O)OC7)CC[C@@]56O)C4)C[C@@H]3O)C[C@@H]2O)O[C@@H](C)[C@H]1O[C@H]1O[C@@H](CO)[C@@H](O)[C@@H](O)[C@@H]1O	-6.2%[25.7 µM]
c1csc(CN2CC[C@@]3(CCCNC3)C2)n1	0.9%
CCCCCCCCCCCCC/C=C/[C@@H](O)[C@@H](N)COP(=O)([O-])OCC[N+](C)(C)C	-15.9%
